Abeta yeast res = compounds reversing amyloid beta toxicity in yeast; yeast expressing A-beta42, growth rescue, OD600, 48 h; response scale: 0% DMSO, 100% iron-clioquinol control; hit rate 0.063% among 410,000; AID 1347071; Potency, µM (series often up to 46.1 µM), usual class: activators; further: nearly all actives have a fitted effect of over 55% in size
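Yeast growth medium received pinned compounds, then yeast cells expressing toxic A-beta were added; plates incubated at 30 C for 48 hr. Growth read as absorbance at 600 nm, normalized to DMSO and equimolar FeCl3 plus clioquinol controls.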
Mito fusion act = inhibitors of mitochondrial division or activators of mitochondrial fusion; S. cerevisiae fusion-defective mutant growth rescue, CellTiterGlo 48 h; Potency, µM (series often up to 46.1 µM), without a hit: at the top dose growth rescue (activation), actives largely listed as activators; AID 485298; hit rate 0.23% among 320,000; further: % of control where 0% means no effect; nearly all actives have a fitted effect of over 45% in size
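Luminescent cell viability in 1536-well qHTS format served as the measure of rescued growth in ts fusion-mutant S. cerevisiae cultured on non-fermentable YPEG for 48 hours at 37C.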
TDP43 rescue = inhibitors of TDP-43 toxicity in yeast | AID 652104 | TDP-43 expressing yeast growth rescue, BacTiter-Glo, 24 h | hit rate 1.8% among 410,000 | Potency, µM (titrated, usually from 46.1 µM), for inactives: at the top dose growth rescue (activation), actives largely listed as activators; further: % of control where 0% means no effect; nearly all actives have a fitted effect of over 50% in size
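Yeast expressing TDP-43 (pregrown in raffinose, seeded at OD600=0.02 in galactose medium) exposed to compounds 24 hr at 30 deg C. Growth read by BacTiter-Glo luminescence; rescue of toxicity appears as increased signal.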
aSyn yeast inh = inhibitors of alpha-synuclein toxicity in yeast; Yeast expressing alpha-synuclein, growth rescue, BacTiter-Glo, 24 h; Potency, µM (doses to about 46.1 µM), inactives show at the highest dose growth rescue (activation), actives largely listed as activators; hit rate 0.14% among 370,000; AID 652106; further: % of control where 0% means no effect; nearly all actives have a fitted effect of over 65% in size
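Screening used galactose-induced yeast with toxic alpha-synuclein levels, exposed to compound for 24 hr at 30 deg C. Cell growth, read with BacTiter-Glo luminescence, gave the measured signal.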
FUS suppressor = FUS proteinopathy suppression in yeast; AID 1347120; Potency, µM (highest dose often 76.6 µM), usual class: activators; hit rate 0.24% among 390,000; S. cerevisiae FUS-expressing, growth rescue, OD600, 24 h;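 further: plate controls were DMSO vehicle for no effect and reference control for full effect; nearly all actives have a fitted effect of over 55% in size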
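FUS-expressing yeast, raffinose-pregrown, induced in 2% galactose minimal medium at OD 0.005; compounds in a dilution series, 24hr at 30C. Growth restoration read as absorbance at 600 nm. CP55940 positive control, DMSO negative.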
* marks the source's active call; other numbers are inactive results; i = inactive; ? = inconclusive; . = no result given; [ ] = another dose, or the depositor's remark. A selection: hits, their analogues and other compounds. The true share with any hit is near 2.2%. The call rests on the fitted dose curve; in most records, active means well fitted curve in the direction sought with a large enough effect; inconclusive means small, poorly fitted or top-dose-only effect, or another doubt; inactive means no such curve, though single readings can be large; an effect the other way counts as inactive or inconclusive. Potency means the concentration at half of the fitted maximal effect.

SMILES	Abeta yeast res	Mito fusion act	TDP43 rescue	aSyn yeast inh	FUS suppressor
Cc1nn(-c2ccc(F)cc2)c(N)c1C1(O)C(=O)Nc2ccccc21 (stereo not drawn)	i	15%	1%	3%	i
Cc1cc(C)nc(Nc2ccc(F)cc2)n1	i	-4%	25µM*	0%	i
CSc1nc(N)nc(-c2cccs2)c1C#N	i	-9%	20µM*	8%	i
Cc1cc(C)cc(NC(=O)C(C)N2Cc3ccccc3C2=O)c1 (stereo not drawn)	i	.	17%	.	i
COc1cccc(C(O)c2nc(/C=C/c3ccccc3)cs2)c1 (stereo not drawn)	i	.	22µM*	?	i
CCN(CC)C(=O)[C@H]1C[C@H](CC(=O)NCC23CC4CC(CC(C4)C2)C3)C(=O)N2CCc3c([nH]c4cc(-c5ccco5)ccc34)[C@]12C	i	.	20%	1%	i
COC(=O)C[C@H]1CC[C@@H]2[C@H](COc3ccc(NS(C)(=O)=O)cc3C(=O)N2C)O1	.	.	.	.	i
CCOC(=O)CC[C@@]1(C(=O)OCC)C[C@@H](CC(=O)N2CCSCC2)C(=O)N2CCCC=C21	.	.	.	.	i
COCCn1c(C)cc(C(=O)CSc2nnc(-c3cccnc3)n2-c2ccccc2F)c1C	i	3%	11%	.	20µM*
COc1cccc(OC)c1C(=O)NCCc1csc(-c2ccc(Cl)cc2)n1	i	.	22µM*	.	i
Cc1ccc2onc(CC(=O)Nc3cc(F)ccc3F)c2c1	i	.	10µM*	.	i
COc1ccc(-n2nc(C(=O)NCC(=O)NCC3COc4ccccc4O3)c3ccccc3c2=O)c(OC)c1 (stereo not drawn)	i	-2%	-8%	5%	i
Cc1ccccc1OCc1nc(-c2cccnc2)no1	i	0%	11µM*	11%	i
CN(C)c1ccc(/C=C/c2cc[n+](C)c3ccc4ccccc4c23)cc1	.	.	.	-71%	.
O=C1c2ccccc2C(=O)c2c1cccc2N1CCCC1	i	19%	14µM*	-23%	.
c1ccc(-n2ncc3c(N4CCN(CCOc5cccc6ccccc56)CC4)ncnc32)cc1	i	1%	20µM*	-1%	i
CC(C)c1ccc(S(=O)(=O)NCc2ccc3c(c2)OCO3)cc1	i	9%	11µM*	15%	i
CC(=O)[C@H]1CC[C@H]2[C@@H]3CC=C4C[C@@H](O)CC[C@]4(C)[C@H]3CC[C@]12C	i	-4%	-4%	12%	i
CCOc1cccc(C2C=C(c3ccc4c(c3)OCO4)NC(c3ccccc3Cl)N2)c1O (stereo not drawn)	.	.	.	-4%	.
Cc1ccccc1OCC(=O)NCC(=O)OCc1ccc2ccccc2c1	.	.	.	-8%	.
COc1ccccc1/C=C/c1nc(S(=O)(=O)c2ccccc2)c(N2CCC(C(N)=O)CC2)o1	i	35µM*	-24%	-1%	i
COc1cccc2c1C(=O)c1c(O)c3c(c(O)c1C2=O)C[C@](O)(C(C)=O)C[C@H]3O[C@@H]1C[C@@H](N)[C@@H](O)[C@@H](C)O1	i	-17%	-13%	11µM*	i
Cn1c(N2CCOCC2)nc2c1c(=O)n(Cc1ccc(Cl)cc1)c(=O)n2C	i	.	19%	1%	i
CCCCCC(=O)NC(=S)Nc1cccc(C(C)=O)c1	8.9µM*	-2%	-14%[0.397 µM]	4%	i
COc1ccc(-c2cc(C(F)(F)F)nc(-n3cc(Cl)cn3)n2)cc1	i	-3%	11µM*	-4%	?
SMILES	Abeta yeast res	Mito fusion act	TDP43 rescue	aSyn yeast inh	FUS suppressor
COc1cccc(/C=c2/[nH]c(=O)/c(=C\c3cccc(OC)c3OC)[nH]c2=O)c1OC	.	.	.	0%	.
Cc1ccc(Cc2c(-c3ccco3)nc3c4ccccc4ccn23)cc1	i	.	0%	13µM*	i
COc1cc2c(cc1OC)CN(C(=O)Cc1c(F)cccc1Cl)CC2	i	?	16µM*	10%	i
Cc1ccc(C(=O)NC2CCCCN(C(C)C)C2=O)cc1 (stereo not drawn)	.	.	.	.	i
Clc1cccc2sc(N3CCN(c4ccccc4)CC3)nc12	i	?	3.5µM*	0%	i
O=C(c1ccco1)c1cn(CCOc2ccc(F)cc2)c2ccccc12	i	.	18µM*	.	i
Clc1ccc(SCc2cc(N3CCOCC3)nc(-c3ccccn3)n2)cc1	13µM*	7%	-10%	0%	i
N#Cc1cn(Cc2cccc(Cl)c2)c2ccccc12	i	?	16µM*	5%	.
CC1c2cc3c(cc2CCN1CC(=O)Nc1ccccc1)OCCCO3 (stereo not drawn)	i	-3%	4%	0%	i
NC(=O)c1c(N)[nH]c(C(=O)c2ccccc2)c1-c1cccc2ccccc12	.	.	.	.	i
CCOC(=O)C1CCN(C(c2cc3ccc(C)c(C)c3[nH]c2=O)c2nnnn2C2CCCCC2)CC1 (stereo not drawn)	i	-21%	0%	13%	35µM*
O=C(/C=C/c1cn(-c2ccccc2)nc1-c1cccnc1)N1CCCCC1	i	16%	?	4%	i
CCn1c(SCC(=O)NCc2ccco2)nnc1-c1ccc(N(C)C)cc1	.	.	.	2%	.
COc1ccc(N2COC3c4cccc5cccc(c45)C32)cc1 (stereo not drawn)	i	0%	11µM*	-6%	i
CCOC(=O)[C@]12CCCC=C1N(CCc1ccc(Cl)cc1)C(=O)[C@@H]2CC(=O)NCCC(C)C	.	.	.	.	i
O=C(NC1CC(=O)N(c2ccc(Cl)cc2)C1)c1cccs1 (stereo not drawn)	i	.	12%	.	i
CCCC[C@@H]1CNC(=S)N1CCc1cccc2ccccc12	?	7%	35µM*	21%	i
COC(=O)[C@]12C[C@H](CC(=O)N3CCC(c4ccccc4)CC3)C(=O)N(Cc3cccc4ccccc34)C1=C[C@H](C(C)(C)C)O[C@@H]2C	.	.	.	.	i
O=C(COC(=O)CSc1ccc([N+](=O)[O-])cc1)NCC1CCCO1 (stereo not drawn)	i	4%	2%	-6%	i
CCN(CC)C(=O)C1CCN(C(=O)c2cnn(-c3ccccc3)c2-n2cccc2)CC1	i	.	9%	.	i
Cc1ccc(NC(=O)c2sc3nc(C)nc(N4CCN(c5ccccn5)CC4)c3c2C)c(C)c1	i	-4%	12%	-3%	i
CC1(Cc2ccc(F)cc2)C(=O)Nc2c(Cl)ccc(Cl)c21 (stereo not drawn)	i	.	26%	11µM*	i
Cc1sc2ncnc(N(C)C3CCCCC3)c2c1C	i	-1%	16µM*	5%	i
CC(C)n1ncc2c(C(=O)NCCc3ccc(F)cc3)cc(C3CC3)nc21	i	11%	-14%	0%	i

Source: PubChem BioAssay (National Center for Advancing Translational Sciences (NCATS))
